Reference: PubChem BioAssay (Tox21)
“And” between values parts separate entries of the source, which are not always exact repeats. Identical values can stand only once. Inconclusive results are not listed. Entries that show only a call come without a potency. The source made the active and inactive calls. Unless noted, the call rests on the fitted dose curve; in most records, active means well fitted cell-killing curve with a large enough effect in the repeat runs (not every such curve was filed as active); inconclusive means weak or mixed curves, or effect the other way; inactive means no such curve, though single readings can be large or run the other way.

Target: Nuclear receptor subfamily 1 group I member 3 (Homo sapiens) (UniProt Q14994)
Sequence (Q14994 whole entry, looked up): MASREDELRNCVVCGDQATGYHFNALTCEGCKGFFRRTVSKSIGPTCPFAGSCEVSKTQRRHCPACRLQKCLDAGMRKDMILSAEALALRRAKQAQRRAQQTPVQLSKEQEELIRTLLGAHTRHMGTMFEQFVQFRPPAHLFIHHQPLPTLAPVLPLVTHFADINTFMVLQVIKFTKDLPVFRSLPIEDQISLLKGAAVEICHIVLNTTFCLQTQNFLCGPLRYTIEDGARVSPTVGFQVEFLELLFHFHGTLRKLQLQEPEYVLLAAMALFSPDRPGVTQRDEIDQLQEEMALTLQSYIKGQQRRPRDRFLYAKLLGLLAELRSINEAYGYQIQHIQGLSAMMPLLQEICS
Experiment: qHTS assay to identify small molecule agonists of the constitutive androstane receptor (CAR) signaling pathway (AID 1224839; active means well fitted curve in the direction sought with a large enough effect in the repeat runs; an effect the other way counts as inactive or inconclusive; further: nearly all actives have a fitted effect of over 15% in size)
Details: HepG2 hCAR CYP2B6-luciferase, agonist mode, 24 h; series mostly up to 92.4 µM
Summary of the method: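 Cells were plated and incubated 4 hrs, then dosed with compounds at 15 concentrations. PK11195 was added to 0.75 uM final. After 24 hrs at 37 C, luciferase luminescence was measured.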
Potency means the concentration at half of the fitted maximal effect.

Row | Compound | Potency
1 | O=C(Nc1ccc2[nH]ccc2c1)c1cc2cc(F)ccc2n1Cc1cccc(F)c1 | 27.3 µM (active)
2 | COc1ccc(OC)c(CC(C)N)c1 (stereo unspecified) | inactive
3 | O=C(O)COc1nc(Cl)c(Cl)cc1Cl | inactive

Tested on: not listed separately
Experiment: qHTS assay to identify small molecule antagonists of the estrogen related receptor signaling pathway with the pleiotropic PPARgamma coactivator (PGC) from Tox21 10K library - cell viability counter screen (AID 1224840); further: nearly all actives have a fitted effect of over 40% in size
Details: PGC/ERR reporter cells viability, CellTiter-Fluor, 17.5 h; series mostly up to 92.4 µM
Summary of the method: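 Seeded PGC/ERR cells (2,000/well, 6 h, 37 C/5% CO2) get compound by pin tool; 17.5 h incubation at 37 C; CellTiter-Fluor added, 30 min, fluorescence measured.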

Row | Compound | Potency
4 | CCOCn1c(-c2ccc(Cl)cc2)c(C#N)c(Br)c1C(F)(F)F | 5.45 µM (active)
5 | N#CNC#N | inactive
6 | CCCCCCCCCCCCCN1CC(C)OC(C)C1 (stereo unspecified) | inactive
7 | C[C@H]1CC[C@@H]2[C@@H](C)[C@H]3[C@H](C[C@H]4[C@@H]5CC=C6CC(O[C@@H]7O[C@H](CO)[C@H](O)[C@H](O[C@@H]8O[C@H](CO)[C@@H](O)[C@H](O)[C@H]8O)[C@H]7O[C@H]7O[C@@H](C)[C@H](O)[C@@H](O)[C@H]7O)CC[C@]6(C)[C@H]5CC[C@]34C)N2C1 (stereo partly specified) | 22.4 µM (active)
8 | O=[N+]([O-])c1c2ccccc2cc2ccccc12 | inactive
9 | Nc1ccccc1C(=O)Oc1ccc2ccccc2c1 | inactive
10 | BrC(Br)Br | inactive
11 | CC(C)[C@H](C(=O)OC(C#N)c1cccc(Oc2ccccc2)c1)c1ccc(OC(F)F)cc1 (stereo partly specified) | inactive
12 | CC(C)(C)OO | inactive
13 | O=C1NCN(c2ccccc2)C12CCN(CC1COc3ccccc3O1)CC2 (stereo unspecified) | inactive
14 | ClC(Cl)=C(c1ccc(Cl)cc1)c1ccc(Cl)cc1 | inactive
15 | CC(=O)Nc1ccc2c(c1)Cc1ccccc1-2 | inactive
16 | ClC1=C(Cl)C2(Cl)C3C(Cl)C=CC3C1(Cl)C2(Cl)Cl (stereo unspecified) | inactive
17 | c1ccc2c(c1)[nH]c1cnccc12 | inactive
18 | Cc1ccc(OP(=O)(Oc2ccccc2)Oc2ccccc2)cc1 | inactive
19 | Cc1c(Cl)c(=O)oc2cc(OP(=O)(OCCCl)OCCCl)ccc12 | inactive

Row | Compound | Potency
20 | CCCN(CC)CC1COC2(CCC(C(C)(C)C)CC2)O1 (stereo unspecified) | inactive
21 | FC(F)(F)c1cccc(C2=CCN(CCc3ccc4ccccc4c3)CC2)c1 | inactive
22 | CCOC(=O)C1(c2ccccc2)CCN(CCC(C#N)(c2ccccc2)c2ccccc2)CC1 | inactive
23 | N#CCCSCCC#N | inactive
24 | OC(c1ccc(Cl)cc1)(c1ccc(Cl)cc1)C(Cl)(Cl)Cl | inactive
25 | NNC(=O)c1ccccc1 | inactive
26 | C[C@]12CC[C@H]3[C@@H](CCC4=CC(=O)CC[C@@]43C)[C@@H]1CC[C@@H]2O | inactive
27 | CCCN(CCC)CCc1c[nH]c2ccccc12 | inactive
28 | CCOC(=O)OC1=C(c2cc(C)ccc2C)C(=O)NC12CCC(OC)CC2 (stereo unspecified) | inactive
29 | Fc1cccc(Cl)c1CCl | inactive
30 | CCN | inactive
31 | CC(C)OS(C)(=O)=O | inactive
32 | Clc1ccc(-c2ccc(Cl)c(Cl)c2Cl)c(Cl)c1Cl | inactive
33 | COc1ccc(OC)c(CC(C)N)c1 (stereo unspecified) | inactive
34 | O=C(O)COc1nc(Cl)c(Cl)cc1Cl | inactive
35 | FC(Cl)(Cl)Cl | inactive

Tested on: not listed separately
Experiment: qHTS assay to identify small molecule antagonists of the estrogen related receptor signaling pathway with the pleiotropic PPARgamma coactivator (PGC) from Tox21 10K library (AID 1224841; call rule not given here; further: actives are mostly falling curves and most rising ones were filed inactive; nearly all actives have a fitted effect of over 50% in size)
Details: PGC/ERR reporter cell line, ONE-Glo luciferase, 18 h; series mostly up to 92.4 µM
Summary of the method: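 Test chemicals dissolved in DMSO were applied to pre-incubated (6 h) PGC/ERR cells at 2,000 cells/well for an 18 h, 37 C treatment; reporter luminescence was then read using One-Glo.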

Row | Compound | Potency
36 | C[C@H]1CC[C@@H]2[C@@H](C)[C@H]3[C@H](C[C@H]4[C@@H]5CC=C6CC(O[C@@H]7O[C@H](CO)[C@H](O)[C@H](O[C@@H]8O[C@H](CO)[C@@H](O)[C@H](O)[C@H]8O)[C@H]7O[C@H]7O[C@@H](C)[C@H](O)[C@@H](O)[C@H]7O)CC[C@]6(C)[C@H]5CC[C@]34C)N2C1 (stereo partly specified) | inactive
37 | O=[N+]([O-])c1c2ccccc2cc2ccccc12 | inactive
38 | BrC(Br)Br | inactive
39 | ClC(Cl)=C(c1ccc(Cl)cc1)c1ccc(Cl)cc1 | inactive
40 | Cc1ccc(OP(=O)(Oc2ccccc2)Oc2ccccc2)cc1 | 24.7 µM (active)
41 | FC(F)(F)c1cccc(C2=CCN(CCc3ccc4ccccc4c3)CC2)c1 | inactive
42 | OC(c1ccc(Cl)cc1)(c1ccc(Cl)cc1)C(Cl)(Cl)Cl | inactive
43 | Clc1ccc(-c2ccc(Cl)c(Cl)c2Cl)c(Cl)c1Cl | inactive
44 | O=C(Nc1ccc2[nH]ccc2c1)c1cc2cc(F)ccc2n1Cc1cccc(F)c1 | inactive

Tested on: not listed separately
Experiment: qHTS assay to identify small molecule agonists of the estrogen related receptor signaling pathway with the pleiotropic PPARgamma coactivator (PGC) from Tox21 10K library (AID 1224842; active means well fitted curve in the direction sought with a large enough effect in the repeat runs; an effect the other way counts as inactive or inconclusive; further: nearly all actives have a fitted effect of over 15% in size)
Details: PGC/ERR reporter cell line, luciferase ONE-Glo, 18 h; series mostly up to 92.4 µM
Summary of the method: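 Luminescence from One-Glo (30 min, room temperature) measured after PGC/ERR cells had 18 h at 37 C with pinned compound (23 nL in DMSO). Cells had been seeded at 2,000 per well and pre-incubated 6 h.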

Row | Compound | Potency
45 | BrC(Br)Br | inactive
46 | O=C1NCN(c2ccccc2)C12CCN(CC1COc3ccccc3O1)CC2 (stereo unspecified) | inactive
47 | ClC(Cl)=C(c1ccc(Cl)cc1)c1ccc(Cl)cc1 | inactive
48 | Cc1ccc(OP(=O)(Oc2ccccc2)Oc2ccccc2)cc1 | inactive
49 | Clc1ccc(-c2ccc(Cl)c(Cl)c2Cl)c(Cl)c1Cl | inactive
50 | O=C(Nc1ccc2[nH]ccc2c1)c1cc2cc(F)ccc2n1Cc1cccc(F)c1 | 2.73 µM (active)

Target: Thyrotropin receptor (Homo sapiens) (UniProt P16473)
Sequence (P16473 whole entry, looked up): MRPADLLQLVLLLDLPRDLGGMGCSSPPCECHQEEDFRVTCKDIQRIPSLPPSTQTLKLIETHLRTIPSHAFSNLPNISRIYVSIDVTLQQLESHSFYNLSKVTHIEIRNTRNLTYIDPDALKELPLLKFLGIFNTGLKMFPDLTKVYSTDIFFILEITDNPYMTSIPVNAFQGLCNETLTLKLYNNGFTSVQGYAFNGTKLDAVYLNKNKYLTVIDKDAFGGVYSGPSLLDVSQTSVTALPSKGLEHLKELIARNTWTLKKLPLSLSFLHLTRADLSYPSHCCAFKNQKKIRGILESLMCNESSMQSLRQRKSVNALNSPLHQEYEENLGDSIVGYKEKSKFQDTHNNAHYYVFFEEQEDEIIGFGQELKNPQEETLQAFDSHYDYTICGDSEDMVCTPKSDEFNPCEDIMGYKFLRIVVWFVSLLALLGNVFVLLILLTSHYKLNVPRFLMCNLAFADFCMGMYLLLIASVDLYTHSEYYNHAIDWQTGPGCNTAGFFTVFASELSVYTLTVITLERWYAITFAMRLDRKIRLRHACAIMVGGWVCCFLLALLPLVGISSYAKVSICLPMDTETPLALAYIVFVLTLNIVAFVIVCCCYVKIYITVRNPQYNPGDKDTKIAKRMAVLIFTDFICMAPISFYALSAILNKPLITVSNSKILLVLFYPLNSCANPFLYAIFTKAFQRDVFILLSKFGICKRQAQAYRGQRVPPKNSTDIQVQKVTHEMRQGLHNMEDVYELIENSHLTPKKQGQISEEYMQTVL
Experiment: qHTS assay to identify small molecule agonists of the thyroid stimulating hormone receptor (TSHR) signaling pathway (AID 1224843; calls by dose curve; further: nearly all actives have a fitted effect of over 45% in size)
Details: TSHR-HEK293 cells, cAMP HTRF, agonist mode, 30 min; series mostly up to 92.4 µM
Summary of the method: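 A cell-based cAMP HTRF format was run in TSHR-transfected HEK293 cells, 800 per well. Treatment: 30 min, room temperature. Detection: 1 h with labelled cAMP and anti-cAMP cryptate. Concentration-response over 15 points, three replicates.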

Row | Compound | Potency
51 | N#CNC#N | inactive
52 | CCCCCCCCCCCCCN1CC(C)OC(C)C1 (stereo unspecified) | inactive
53 | O=[N+]([O-])c1c2ccccc2cc2ccccc12 | inactive
54 | Nc1ccccc1C(=O)Oc1ccc2ccccc2c1 | inactive
55 | BrC(Br)Br | inactive
56 | CC(C)[C@H](C(=O)OC(C#N)c1cccc(Oc2ccccc2)c1)c1ccc(OC(F)F)cc1 (stereo partly specified) | inactive
57 | CC(C)(C)OO | inactive
58 | O=C1NCN(c2ccccc2)C12CCN(CC1COc3ccccc3O1)CC2 (stereo unspecified) | inactive
59 | ClC1=C(Cl)C2(Cl)C3C(Cl)C=CC3C1(Cl)C2(Cl)Cl (stereo unspecified) | 7.73 µM (active) and 15.4 µM (active)
60 | CC(C)CCCCCOC(=O)c1ccccc1C(=O)OCCCCCC(C)C | inactive
61 | c1ccc2c(c1)[nH]c1cnccc12 | inactive
62 | O=c1[nH]c2ccccc2n1CCCN1CCC(n2c(=O)[nH]c3cc(Cl)ccc32)CC1 | inactive
63 | Cc1ccc(OP(=O)(Oc2ccccc2)Oc2ccccc2)cc1 | 15.6 µM (active)
64 | Cc1c(Cl)c(=O)oc2cc(OP(=O)(OCCCl)OCCCl)ccc12 | inactive
65 | CCCN(CC)CC1COC2(CCC(C(C)(C)C)CC2)O1 (stereo unspecified) | inactive
66 | CCOC(=O)C1(c2ccccc2)CCN(CCC(C#N)(c2ccccc2)c2ccccc2)CC1 | inactive
67 | N#CCCSCCC#N | inactive
68 | NNC(=O)c1ccccc1 | inactive
69 | CCCN(CCC)CCc1c[nH]c2ccccc12 | inactive
70 | Fc1cccc(Cl)c1CCl | inactive
71 | CCN | inactive
72 | CC(C)OS(C)(=O)=O | inactive
73 | Clc1ccc(-c2ccc(Cl)c(Cl)c2Cl)c(Cl)c1Cl | inactive
74 | COc1ccc(OC)c(CC(C)N)c1 (stereo unspecified) | inactive
75 | O=C(O)COc1nc(Cl)c(Cl)cc1Cl | inactive
76 | FC(Cl)(Cl)Cl | inactive
